Results filed as inconclusive are left out. Active and inactive are the calls of the source. Unless noted, calls follow the shape of the dose curve; as a rule, active = well fitted curve in the direction sought with a large enough effect in the repeat runs; inconclusive = weak or mixed curves; inactive = no such curve, though single readings can be large; an effect the other way counts as inactive or inconclusive.
How the values were obtained:
[1] = qHTS assay to identify small molecule antagonists of the retinoid acid receptor (RAR) signaling pathway - cell viability counter screen (AID 1159551); also: nearly all actives have a fitted effect of over 35% in size
Procedure, shortened: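 Luminescent ATP quantitation (CellTiter-Glo) gave cell viability in C3RL4 cells exposed to test chemicals for 6 h at 37 C alongside 1 uM final retinol.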

[2] = qHTS assay to identify small molecule antagonists of the retinoic acid receptor (RAR) signaling pathway (AID 1159552; also: nearly all actives have a fitted effect of over 50% in size)
Procedure, shortened: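 Cells of the C3RL4 line were seeded, incubated overnight, then dosed with compounds in DMSO followed immediately by retinol (1 uM final). Six hours later luciferase detection reagent went in; signal was measured after 30 min at RT.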

[3] = qHTS assay to identify small molecule antagonists of the estrogen related receptor (ERR) signaling pathway from Tox21 library - cell viability counter screen (AID 1224834); also: nearly all actives have a fitted effect of over 30% in size
Procedure, shortened: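 Fluorescence from CellTiter-Fluor gives the viability read-out, taken 30 min after reagent addition. Before that, ERR cells seeded 6 h earlier were incubated with compounds for 17.5 h at 37 C.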

[4] = target: Luciferin 4-monooxygenase (Photinus pyralis) (UniProt P08659); test: qHTS assay to identify small molecule inhibitors of firefly luciferase (AID 1224835); also: nearly all actives have a fitted effect of over 25% in size; also: potency is read from the fitted curve at half-maximal effect; as to activity change, negative = inhibition: series mostly up to about 120 µM
Sequence of Luciferin 4-monooxygenase (Photinus pyralis) (P08659 whole entry, looked up): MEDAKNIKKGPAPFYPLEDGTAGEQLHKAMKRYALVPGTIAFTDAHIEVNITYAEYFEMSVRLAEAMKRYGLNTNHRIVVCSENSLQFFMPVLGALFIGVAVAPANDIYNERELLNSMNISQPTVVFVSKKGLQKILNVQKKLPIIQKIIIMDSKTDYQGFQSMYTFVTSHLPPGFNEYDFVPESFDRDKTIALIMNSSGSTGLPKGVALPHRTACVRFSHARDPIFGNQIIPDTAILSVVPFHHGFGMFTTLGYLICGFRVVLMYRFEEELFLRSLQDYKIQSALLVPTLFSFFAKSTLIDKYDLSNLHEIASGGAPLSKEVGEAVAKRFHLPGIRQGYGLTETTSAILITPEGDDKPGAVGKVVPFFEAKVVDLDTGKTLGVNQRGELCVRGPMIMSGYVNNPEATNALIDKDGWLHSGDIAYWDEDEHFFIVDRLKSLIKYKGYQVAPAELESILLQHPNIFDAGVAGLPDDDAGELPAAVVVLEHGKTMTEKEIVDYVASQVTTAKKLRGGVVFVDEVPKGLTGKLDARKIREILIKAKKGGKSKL
Procedure, shortened: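 Quantitative HTS format; KM concentrations of both substrates. Purified P. pyralis FLuc activity quantified from luminescence images.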

[5] = qHTS assay to identify small molecule agonists of the constitutive androstane receptor (CAR) signaling pathway - cell viability counter screen (AID 1224836); also: series mostly up to about 92 µM; nearly all actives have a fitted effect of over 45% in size
Procedure, shortened: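 HepG2-CYP2B6-hCAR, 2500 cells/well, 4 h pre-incubation; cpd 15 conc + PK11195 0.75 uM final; 23 h, 37 C/5% CO2; CellTiter-Fluor, fluorescence.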

[6] = qHTS assay to identify small molecule antagonists of the constitutive androstane receptor (CAR) signaling pathway - cell viability counter screen (AID 1224837); also: series mostly up to about 92 µM; nearly all actives have a fitted effect of over 45% in size
Procedure, shortened: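 HepG2-CYP2B6-hCAR cells, 2500/well, 4 hr pre-incubation; compound titration, 15 conc.; CITCO 50 nM final; 23 hr, 37 C/5% CO2; CellTiter-Fluor, fluorescence intensity.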

[7] = qHTS assay to identify small molecule antagonists of the estrogen related receptor signaling pathway with the pleiotropic PPARgamma coactivator (PGC) from Tox21 10K library - cell viability counter screen (AID 1224840; active = well fitted cell-killing curve with a large enough effect in the repeat runs, not every such curve was filed as active; also: nearly all actives have a fitted effect of over 40% in size)
Procedure, shortened: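 PGC/ERR cells, 2,000/well; 6 h pre-incubation 37 C/5% CO2; cpd in DMSO via pin tool; 17.5 h 37 C; CellTiter-Fluor, 30 min; fluorescence.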

[8] = qHTS assay to identify small molecule antagonists of the estrogen related receptor signaling pathway with the pleiotropic PPARgamma coactivator (PGC) from Tox21 10K library (AID 1224841; call rule not given here; also: actives are mostly falling curves and most rising ones were filed inactive; nearly all actives have a fitted effect of over 50% in size; also: potency is read from the fitted curve at half-maximal effect; as to activity, negative = inhibition: series mostly up to about 92 µM)
Procedure, shortened: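 PGC/ERR cell line, 2,000 cells/well; 6 h pre-incubation 37 C/5% CO2; compounds (DMSO) pinned in; 18 h, 37 C; One-Glo, 30 min RT; luminescence.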

[9] = target: Thyrotropin receptor (Homo sapiens) (UniProt P16473); test: qHTS assay to identify small molecule agonists of the thyroid stimulating hormone receptor (TSHR) signaling pathway (AID 1224843; calls by dose curve; also: nearly all actives have a fitted effect of over 45% in size)
Sequence of Thyrotropin receptor (Homo sapiens) (P16473 whole entry, looked up): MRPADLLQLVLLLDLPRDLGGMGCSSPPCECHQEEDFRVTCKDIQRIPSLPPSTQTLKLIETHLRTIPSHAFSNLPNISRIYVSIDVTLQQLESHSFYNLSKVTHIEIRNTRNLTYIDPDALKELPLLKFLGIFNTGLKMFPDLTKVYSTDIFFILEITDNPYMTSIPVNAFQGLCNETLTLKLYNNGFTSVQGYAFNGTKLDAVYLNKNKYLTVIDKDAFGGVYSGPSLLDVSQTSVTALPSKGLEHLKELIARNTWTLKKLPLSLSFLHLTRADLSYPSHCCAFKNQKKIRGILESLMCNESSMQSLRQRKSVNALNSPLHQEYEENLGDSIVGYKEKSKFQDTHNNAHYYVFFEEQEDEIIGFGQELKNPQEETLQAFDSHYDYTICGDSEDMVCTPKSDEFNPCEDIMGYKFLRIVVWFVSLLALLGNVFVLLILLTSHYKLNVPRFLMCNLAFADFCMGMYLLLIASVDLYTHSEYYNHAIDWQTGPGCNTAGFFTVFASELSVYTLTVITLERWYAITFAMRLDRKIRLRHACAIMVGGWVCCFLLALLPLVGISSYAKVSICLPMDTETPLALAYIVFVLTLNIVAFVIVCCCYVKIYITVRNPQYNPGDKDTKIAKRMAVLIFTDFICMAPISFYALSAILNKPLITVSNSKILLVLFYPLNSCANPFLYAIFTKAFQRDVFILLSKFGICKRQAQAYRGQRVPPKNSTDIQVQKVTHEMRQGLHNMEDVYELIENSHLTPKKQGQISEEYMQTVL
Procedure, shortened: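 Cell line HEK293 with TSHR; density 800/well. Exposure 30 min RT. Readout HTRF cAMP (cAMP-d2/anti-cAMP-cryptate), 1 h RT before reading.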

[10] = qHTS assay to identify small molecule agonists of the hypoxia (HIF-1) signaling pathway - cell viability counter screen (AID 1224844; calls by dose curve; also: nearly all actives have a fitted effect of over 50% in size)
Procedure, shortened: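 ME-180 HRE-bla cells, 2,000/well, 0.5% dialyzed FBS; 5 hr settle, 17 hr compound at 37C/5% CO2; CCF4-AM reporter read first, then CellTiter-Glo luminescence after 30 min RT.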

[11] = target: Nuclear receptor subfamily 1 group I member 3 (Homo sapiens) (UniProt Q14994); test: qHTS assay to identify small molecule antagonists of the constitutive androstane receptor (CAR) signaling pathway (AID 1224838);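 also: HepG2 cells stably expressing hCAR with CYP2B6 luciferase reporter stimulated by CITCO; nearly all actives have a fitted effect of over 40% in size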; also: potency is read from the fitted curve at half-maximal effect
Sequence of Nuclear receptor subfamily 1 group I member 3 (Homo sapiens) (Q14994 whole entry, looked up): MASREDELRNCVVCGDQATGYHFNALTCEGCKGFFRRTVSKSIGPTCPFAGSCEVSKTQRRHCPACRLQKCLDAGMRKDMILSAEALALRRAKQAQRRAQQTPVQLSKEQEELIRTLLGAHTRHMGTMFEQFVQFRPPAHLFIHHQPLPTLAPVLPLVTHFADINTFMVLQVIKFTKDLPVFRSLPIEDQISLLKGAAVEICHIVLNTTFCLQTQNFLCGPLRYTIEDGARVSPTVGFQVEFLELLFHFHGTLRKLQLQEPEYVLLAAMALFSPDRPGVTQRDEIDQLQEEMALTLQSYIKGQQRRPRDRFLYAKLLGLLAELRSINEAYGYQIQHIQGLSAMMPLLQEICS
Procedure, shortened: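 HepG2-CYP2B6-hCAR cells; 4 h pre-incubation; cpd (15 conc) + CITCO 50 nM final; 24 h, 37 C/5% CO2; ONE-Glo, luminescence.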

[12] = target: Nuclear receptor subfamily 1 group I member 3 (Homo sapiens) (UniProt Q14994); test: qHTS assay to identify small molecule agonists of the constitutive androstane receptor (CAR) signaling pathway (AID 1224839);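 also: HepG2 cells stably carrying human CAR and a CYP2B6 luciferase reporter; series mostly up to about 92 µM; nearly all actives have a fitted effect of over 15% in size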
Procedure, shortened: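 HepG2-CYP2B6-hCAR cells, 2500/well, 4 h pre-incubation; compounds 15 conc.; PK11195 0.75 uM final; 24 h, 37 C/5% CO2; ONE-Glo luciferase read.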

[13] = qHTS assay to identify small molecule agonists of the estrogen related receptor signaling pathway with the pleiotropic PPARgamma coactivator (PGC) from Tox21 10K library (AID 1224842); also: nearly all actives have a fitted effect of over 15% in size
Procedure, shortened: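 PGC/ERR reporter cells (NTP line) were seeded 2,000 per well, rested 6 h at 37 C/5% CO2, then pin-dosed with compounds in DMSO for 18 h at 37 C; luciferase read by One-Glo luminescence after 30 min at room temperature.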
% is scaled to controls: 0 for no effect and ±100 for the full control effect.

CCCCCCCOC(=O)c1ccccc1C(=O)OCCCCCCC
inactive: Potency [1] | Potency [2] | Potency [3] | Potency [4] | Potency [5] | Potency [6] | Potency [7] | Potency [8] | Potency [9] | Potency [10]

CCC(=O)CC(C)CC (centres undefined)
inactive: activity change, negative = cytotoxicity [1] 0.29% [at 0.349 µM] | activity, negative = inhibition [2] -2.26% [at 0.349 µM] | viability change, negative = cytotoxic [3] 2.01% [at 0.349 µM] | activity change, negative = inhibition [4] 4.97% [at 0.435 µM] | viability change, negative = cytotoxic [5] -0.276% [at 0.349 µM] | viability change, negative = cytotoxic [7] 0.87% [at 0.349 µM] | activation [9] 6.29% [at 0.349 µM] | activity change, negative = cytotoxicity [10] 2.65% [at 0.29 µM]

CC(C)=CC1CC(C)CCO1 (centres undefined)
inactive: Potency [1] | Potency [2] | Potency [3] | Potency [4] | Potency [5] | Potency [7] | Potency [9] | Potency [10]

CCCCCCCC/C=C/CCCOC(C)=O
inactive: Potency [1] | Potency [2] | Potency [3] | Potency [4] | Potency [6] | Potency [11] | Potency [12] | Potency [7] | Potency [8] | Potency [9] | Potency [10]

CCC(C)c1ccccc1 (centres undefined)
inactive: Potency [1] | Potency [2] | Potency [3] | Potency [4] | Potency [5] | Potency [6] | Potency [7] | Potency [9] | Potency [10]

CCC(C)C(=O)OC (centres undefined)
inactive: Potency [1] | Potency [2] | Potency [3] | Potency [4] | Potency [5] | Potency [6] | Potency [7] | Potency [13] | Potency [9] | Potency [10]

CC1(C)C(=O)N(CO)C(=O)N1CO
inactive: Potency [1] | Potency [2] | Potency [3] | Potency [4] | Potency [5] | Potency [6] | Potency [7] | Potency [9] | Potency [10]

CCCCCCCCCCCCCc1ccccc1
inactive: Potency [1] | Potency [2] | Potency [3] | Potency [4] | Potency [5] | Potency [6] | Potency [7] | Potency [9] | Potency [10]

CCOCN(C(=O)CS(=O)(=O)O)c1c(C)cccc1CC
inactive: Potency [1] | Potency [2] | Potency [3] | Potency [4] | Potency [5] | Potency [11] | Potency [12] | Potency [7] | Potency [9] | Potency [10]

O=C(O)Cc1ccc(OCCNC[C@H](O)c2ccccc2)cc1
inactive: Potency [1] | Potency [2] | Potency [3] | Potency [4] | Potency [5] | Potency [11] | Potency [12] | Potency [7] | Potency [9] | Potency [10]

CCCCCCCC(C)=O
inactive: Potency [1] | Potency [2] | Potency [3] | Potency [4] | Potency [5] | Potency [7] | Potency [9] | Potency [10]

CN(C)CCN1CCOCC1
inactive: Potency [1] | Potency [2] | Potency [3] | Potency [4] | Potency [5] | Potency [11] | Potency [7] | Potency [9] | Potency [10]

CC(=O)OC1CCCCC1
inactive: Potency [1] | Potency [2] | Potency [3] | Potency [4] | Potency [5] | Potency [6] | Potency [7] | Potency [13] | Potency [9] | Potency [10]

CCO[Si](C)(C)OCC
inactive: Potency [1] | Potency [2] | Potency [3] | Potency [4] | Potency [5] | Potency [11] | Potency [12] | Potency [7] | Potency [13] | Potency [9] | Potency [10]
active: Potency [8] 24.3 µM

C#CC(O)CCC (centres undefined)
inactive: Potency [1] | Potency [2] | Potency [3] | Potency [4] | Potency [6] | Potency [11] | Potency [12] | Potency [7] | Potency [8] | Potency [13] | Potency [9] | Potency [10]

C/C=C/CO
inactive: Potency [1] | Potency [2] | Potency [3] | Potency [4] | Potency [5] | Potency [11] | Potency [7] | Potency [9] | Potency [10]

Cc1cccc(Br)c1
inactive: Potency [1] | Potency [2] | Potency [3] | Potency [4] | Potency [6] | Potency [11] | Potency [7] | Potency [9]

O=C(O)c1cccc(Cl)n1
inactive: Potency [1] | Potency [2] | Potency [3] | Potency [4] | Potency [5] | Potency [6] | Potency [7] | Potency [9] | Potency [10]

CC1=CP(=O)(c2ccccc2)CC1 (centres undefined)
inactive: Potency [1] | Potency [2] | Potency [3] | Potency [4] | Potency [5] | Potency [6] | Potency [7] | Potency [8] | Potency [9] | Potency [10]

CC(C)(C)c1cc(CCC(=O)NCCCCCCNC(=O)CCc2cc(C(C)(C)C)c(O)c(C(C)(C)C)c2)cc(C(C)(C)C)c1O
active: Potency [11] 1.93 µM
inactive: Potency [1] | Potency [2] | Potency [3] | Potency [4] | Potency [6] | Potency [12] | Potency [7] | Potency [9] | Potency [10]

Oc1ccc(-c2ccccc2)c(Cl)c1
active: Potency [4] 39.9 µM
inactive: Potency [1] | Potency [2] | Potency [3] | Potency [5] | Potency [11] | Potency [7] | Potency [9]

CC(=O)c1ccccc1N
inactive: Potency [1] | Potency [2] | Potency [3] | Potency [4] | Potency [5] | Potency [11] | Potency [12] | Potency [7] | Potency [9] | Potency [10]
